According to PubChem BioAssay (NCATS):
Inconclusive results are not listed. Entries that show only a call come without a potency. Activity calls are given as the source filed them. Unless noted, the call rests on the fitted dose curve; in most records, active means well fitted curve in the direction sought with a large enough effect; inconclusive means small, poorly fitted or top-dose-only effect, or another doubt; inactive means no such curve, though single readings can be large; an effect the other way counts as inactive or inconclusive.

How the values were obtained:
[1] = Cellular Toxicity (caspase-3) Hek293 (AID 664);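 further: cells exposed to compound for 16 h at 37 °C before readout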
How it was run: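 Luminescent Caspase-Glo 3/7 readout (aminoluciferin release) in HEK293 cells after 16 h compound treatment, 37 °C. Normalization: DMSO = basal, 100 uM tamoxifen = 100% stimulation. Concentration-response fitted with standard Hill equation for AC50.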

[2] = Cellular Toxicity (caspase-3) N2a (AID 665); conditions: Potency: caspase-3 activation;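 further: compound exposure lasted 16 h at 37 °C before readout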; further: potency means the concentration at half of the fitted maximal effect
How it was run: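 Luminescent Caspase-Glo 3/7 readout in N2a mouse neuroblastoma cells after 16 h compound exposure at 37 °C. Signal scaled to DMSO (basal) and 10 uM staurosporine (100%). Concentration-response fitted with Hill equation for AC50.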

[3] = Cellular Toxicity (caspase-3) NIH 3T3 (AID 666); further: potency means the concentration at half of the fitted maximal effect
How it was run: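 NIH 3T3, 1000 cells/well, 5 hr settle then 16 hr compound at 37°C; Caspase-Glo 3/7, 20 min RT, luminescence. DMSO = basal, 100 uM tamoxifen = 100%. Hill-equation AC50, qHTS.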

[4] = Cellular Toxicity (caspase-3) Renal Proximal Tubule (AID 667);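 further: cells exposed to compound for 16 hours at 37 °C before detection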
How it was run: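 Caspase 3/7 activation measured by luminescent aminoluciferin release in primary rat proximal tubule cells after 16 hr compound exposure at 37 °C. AC50 from Hill-fitted concentration-response, scaled between DMSO and 10 uM staurosporine.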

[5] = molecular target: Cytochrome P450 3A4 (Homo sapiens) (UniProt P08684); assay: qHTS Assay for Inhibitors and Substrates of Cytochrome P450 3A4 (AID 884); further: nearly all actives have a fitted effect of over 50% in size; further: potency means the concentration at half of the fitted maximal effect; on activity change, negative = inhibition: series mostly up to about 57 µM
How it was run: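 Luminescent readout of luciferin produced by CYP3A4 (20 nM) dealkylation of Luciferin-PPXE, 25 uM (its KM). NADPH-driven reaction ran 60 min at RT after 10 min compound preincubation; data scaled to 57 uM ketoconazole as 100% inhibition.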

[6] = molecular target: Guanine nucleotide-binding protein G(i) subunit alpha-1 (Homo sapiens) (UniProt P63096); assay: qHTS Assay for Inhibitors of RGS12 GoLoco Motif Activity (Green Fluorophore) (AID 879);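 further: negative values mean loss of peptide binding seen as reduced polarization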
How it was run: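 A drop in FITC polarization marked displacement of the FITC-tagged RGS12 GoLoco peptide (10 nM) from Gαi1 (50 nM). Compounds were incubated 10 min at room temperature in Tris pH 7.5 buffer containing 150 mM NaCl, 0.1 mM GDP and 0.05% NP40; unlabeled peptide titration served as control.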

[7] = molecular target: Cytochrome P450 2C9 (Homo sapiens) (UniProt P11712); assay: qHTS Assay for Inhibitors and Substrates of Cytochrome P450 2C9 (AID 883); further: nearly all actives have a fitted effect of over 60% in size; further: potency means the concentration at half of the fitted maximal effect
How it was run: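 Signal: luciferase luminescence reporting luciferin produced by CYP2C9. Conditions: 10nM enzyme, Luciferin-H 100uM at KM, 25mM KPO4, 37C, 60 min NADPH-driven reaction. Reference: 57uM sulphaphenazole as 100% inhibition.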

[8] = molecular target: Cytochrome P450 3A4 (Homo sapiens) (UniProt P08684); assay: qHTS Assay for Activators of Cytochrome P450 3A4 (AID 885); further: nearly all actives have a fitted effect of over 65% in size
How it was run: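 Luminescent readout of luciferin formed from 25 uM Luciferin-PPXE (KM level) by 20 nM CYP3A4 in 200 mM KPO4, with 60 min NADPH-driven reaction at room temperature after 10 min compound exposure. Ketoconazole (57 uM) defined 100% inhibition.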

[9] = molecular target: Cytochrome P450 2D6 (Homo sapiens) (UniProt P10635); assay: qHTS Assay for Inhibitors and Substrates of Cytochrome P450 2D6 (AID 891); further: nearly all actives have a fitted effect of over 60% in size; further: potency means the concentration at half of the fitted maximal effect;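 on activity change, negative = inhibition: luciferin methyl ether substrate demethylated by CYP2D6 with NADPH regeneration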
How it was run: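 Luminescent read-out of luciferin formed by 5 nM human CYP2D6 demethylating 30 uM Luciferin-ME EGE (Km level) over 60 min at room temperature after NADPH regeneration addition. Data normalized to full inhibition by 1.43 uM quinidine.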

[10] = qHTS Assay for Identification of Small Molecule Antagonists for NFkB Signaling Pathway (AID 895; active means well fitted inhibition curve with a large enough effect in the signal ratio, with a control signal flat, not every such curve was filed as active; the % refers to the signal ratio; further: potency means the concentration at half of the fitted maximal effect)
How it was run: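 ME-180 NFkB-bla cells (beta-lactamase under NFkB response element), plated overnight, treated with compound then 10 pM TNF alpha (about EC50) for 5 hrs at 37 C. LiveBLAzer FRET read at 460/530 nm emission, 405 nm excitation.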

Cytochrome P450 2D6 (Homo sapiens), sequence (P10635 whole entry, looked up): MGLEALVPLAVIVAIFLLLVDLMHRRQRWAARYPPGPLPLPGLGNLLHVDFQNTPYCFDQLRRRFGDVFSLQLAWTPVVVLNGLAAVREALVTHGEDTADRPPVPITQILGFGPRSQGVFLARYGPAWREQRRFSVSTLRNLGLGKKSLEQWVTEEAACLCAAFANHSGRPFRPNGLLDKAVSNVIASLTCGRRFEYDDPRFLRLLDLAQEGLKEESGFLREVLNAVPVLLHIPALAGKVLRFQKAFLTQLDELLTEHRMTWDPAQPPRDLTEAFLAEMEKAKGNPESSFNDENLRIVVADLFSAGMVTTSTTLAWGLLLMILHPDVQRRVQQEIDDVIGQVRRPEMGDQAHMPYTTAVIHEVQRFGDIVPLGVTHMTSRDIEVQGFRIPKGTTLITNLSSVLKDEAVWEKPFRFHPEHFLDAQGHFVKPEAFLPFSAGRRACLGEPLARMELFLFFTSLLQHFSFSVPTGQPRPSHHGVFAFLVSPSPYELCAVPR
Cytochrome P450 2C9 (Homo sapiens), sequence (P11712 whole entry, looked up): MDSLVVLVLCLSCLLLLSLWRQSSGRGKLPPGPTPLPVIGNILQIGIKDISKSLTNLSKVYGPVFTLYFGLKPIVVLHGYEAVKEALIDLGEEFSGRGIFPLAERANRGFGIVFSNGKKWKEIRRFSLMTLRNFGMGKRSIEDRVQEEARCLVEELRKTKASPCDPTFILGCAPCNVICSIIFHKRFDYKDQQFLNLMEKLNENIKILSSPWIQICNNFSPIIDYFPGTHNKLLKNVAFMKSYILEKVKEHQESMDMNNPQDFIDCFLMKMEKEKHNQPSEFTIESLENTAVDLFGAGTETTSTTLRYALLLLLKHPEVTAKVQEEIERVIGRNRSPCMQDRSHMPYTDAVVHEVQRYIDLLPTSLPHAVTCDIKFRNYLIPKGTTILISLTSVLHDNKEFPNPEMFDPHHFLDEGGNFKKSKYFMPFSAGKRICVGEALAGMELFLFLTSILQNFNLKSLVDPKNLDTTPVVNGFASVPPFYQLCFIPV
Cytochrome P450 3A4 (Homo sapiens), sequence (P08684 whole entry, looked up): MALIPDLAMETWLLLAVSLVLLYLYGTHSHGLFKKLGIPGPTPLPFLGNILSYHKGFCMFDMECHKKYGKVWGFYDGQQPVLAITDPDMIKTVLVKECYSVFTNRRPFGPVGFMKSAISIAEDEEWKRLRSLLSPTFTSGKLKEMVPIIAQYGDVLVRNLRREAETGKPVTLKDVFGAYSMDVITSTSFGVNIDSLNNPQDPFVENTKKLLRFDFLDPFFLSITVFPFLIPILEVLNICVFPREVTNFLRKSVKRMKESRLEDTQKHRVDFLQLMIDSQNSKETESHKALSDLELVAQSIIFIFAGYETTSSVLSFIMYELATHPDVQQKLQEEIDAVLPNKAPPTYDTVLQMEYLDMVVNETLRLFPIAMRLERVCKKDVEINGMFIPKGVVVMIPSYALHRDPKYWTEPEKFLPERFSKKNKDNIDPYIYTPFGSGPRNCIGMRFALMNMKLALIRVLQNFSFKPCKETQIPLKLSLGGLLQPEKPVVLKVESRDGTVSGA
Guanine nucleotide-binding protein G(i) subunit alpha-1 (Homo sapiens), sequence (P63096 whole entry, looked up): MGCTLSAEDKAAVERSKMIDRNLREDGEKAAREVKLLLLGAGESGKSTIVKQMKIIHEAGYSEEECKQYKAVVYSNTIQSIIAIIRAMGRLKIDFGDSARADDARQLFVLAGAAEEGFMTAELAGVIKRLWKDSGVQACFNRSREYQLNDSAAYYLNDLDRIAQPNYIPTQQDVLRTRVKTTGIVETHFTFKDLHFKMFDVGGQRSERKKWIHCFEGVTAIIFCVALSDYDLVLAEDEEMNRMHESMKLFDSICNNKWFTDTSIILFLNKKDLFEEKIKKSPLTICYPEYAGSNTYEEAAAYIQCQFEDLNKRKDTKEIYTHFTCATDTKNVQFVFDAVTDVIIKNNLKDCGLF

For `C=CCc1ccc(O)c(OC)c1`, the outcome [1] was “inactive”, the Potency [2] was “inactive” and the Potency [3] was “inactive”. The outcome [4] was “inactive”.
In the case of `CC(O)C(=O)O` (configuration not stated), the outcome [1] is reported as “inactive”, the Potency [2] is reported as “inactive” and the Potency [3] is reported as “inactive”. For the same compound, the outcome [4] was “inactive” and the Potency [5] was “inactive”.
In the case of `Oc1ccc(O)cc1`, the outcome [1] is reported as “inactive”, the Potency [2] is reported as “inactive” and the outcome [4] is reported as “inactive”. The outcome [6] was “inactive”, the Potency [7] was “inactive” and the Potency [8] was “inactive”. The Potency [9] was “inactive” and the Potency [10] was 10 µM (active).
In the case of `Oc1c(I)cc(Cl)c2cccnc12`, the outcome [1] is reported as “inactive”, the Potency [2] is reported as “inactive” and the Potency [3] is reported as 12.6 µM (active). The outcome [4] was “inactive”.
With `CC(=O)Oc1ccc(C(c2ccc(OC(C)=O)cc2)c2ccccn2)cc1` the outcome [1] was “inactive”, the Potency [2] was “inactive” and the Potency [3] was “inactive”. The outcome [4] was “inactive” and the Potency [8] was “inactive”.
For `Oc1c(Cl)cc(Cl)cc1Sc1cc(Cl)cc(Cl)c1O`, the Potency [2] was “inactive”, the Potency [3] was “inactive” and the outcome [4] was “inactive”. The Potency [8] was “inactive”.
For `CN(C)/N=N/c1nc[nH]c1C(N)=O`, the outcome [1] was “inactive”, the Potency [2] was “inactive” and the Potency [3] was “inactive”. For the same compound, the outcome [4] was “inactive” and the Potency [5] was “inactive”.
For `Nc1cc(Cl)c(NC2=NCCN2)c(Cl)c1`, the outcome [6] was “inactive”.
With `COc1cccc2c1C(=O)c1c(O)c3c(c(O)c1C2=O)C[C@@](O)(C(=O)CO)C[C@@H]3O[C@H]1C[C@H](N)[C@H](O)[C@H](C)O1` the outcome [1] was “inactive”, the Potency [2] was 3.16 µM (active) and the Potency [3] was 0.398 µM (active). For the same compound, the outcome [4] was “inactive” and the Potency [8] was “inactive”.
In the case of `C[C@]12CC[C@@H]3c4ccc(O)cc4CC[C@H]3[C@@H]1CC[C@@H]2O`, the outcome [1] is reported as “inactive”, the Potency [2] is reported as “inactive” and the Potency [3] is reported as “inactive”. The outcome [4] was “inactive”, the outcome [6] was “inactive” and the Potency [5] was “inactive”.
In the case of `CC/C(=C(/CC)c1ccc(O)cc1)c1ccc(O)cc1`, the outcome [1] is reported as “inactive”, the Potency [2] is reported as “inactive” and the Potency [3] is reported as “inactive”. The outcome [4] was “inactive”.
For `CC(=O)O[C@]1(C(C)=O)CC[C@H]2[C@@H]3C[C@H](C)C4=CC(=O)CC[C@]4(C)[C@H]3CC[C@@]21C`, the Potency [2] was “inactive”, the Potency [3] was “inactive” and the outcome [4] was “inactive”. The Potency [5] was 15.8 µM (active) and the Potency [8] was “inactive”.
In the case of `Nc1ccc(C(=O)O)cc1`, the outcome [1] is reported as “inactive”, the Potency [2] is reported as “inactive” and the Potency [3] is reported as “inactive”. The outcome [4] was “inactive” and the Potency [5] was “inactive”.
In the case of `O=C(O)CCCCC(=O)O`, the outcome [1] is reported as “inactive”, the Potency [2] is reported as “inactive” and the Potency [3] is reported as “inactive”. The outcome [4] was “inactive” and the Potency [5] was “inactive”.
For `O=C1CCC(c2ccc(-n3ccnc3)cc2)=NN1`, the outcome [6] was “inactive”, the Potency [5] was 1.58 µM (active) and the Potency [8] was “inactive”. The Potency [9] was 2.51 µM (active).
With `CNCCC=C1c2ccccc2CCc2ccccc21` the outcome [6] was “inactive”, the activity change, negative = inhibition [7] was -6.44% [at 11.4 µM] (inactive) and the Potency [8] was “inactive”. For the same compound, the Potency [9] was 3.16 µM (active).
In the case of `COc1cc(NS(C)(=O)=O)ccc1Nc1c2ccccc2nc2ccccc12`, the outcome [6] is reported as “inactive”, the Potency [7] is reported as “inactive” and the Potency [8] is reported as “inactive”.
With `COc1c(C)c2c(c(O)c1C/C=C(\C)CCC(=O)O)C(=O)OC2` the Potency [7] was “inactive”, the Potency [8] was “inactive” and the Potency [9] was “inactive”.
With `Oc1cc(O)c2c(c1)O[C@H](c1ccc(O)c(O)c1)[C@H](O)C2` the outcome [6] was “inactive” and the Potency [8] was “inactive”.
With `CCOc1ccc(Cc2nccc3cc(OCC)c(OCC)cc23)cc1OCC` the Potency [7] was 3.98 µM (active) and the Potency [8] was “inactive”.
With `Cc1ccnc(NS(=O)(=O)c2ccc(N)cc2)n1` the Potency [7] was “inactive” and the Potency [5] was “inactive”.
With `Oc1ccc(Cl)c2cccnc12` the Potency [5] was “inactive”.
With `Cc1c(C(N)=O)cc([N+](=O)[O-])cc1[N+](=O)[O-]` the Potency [5] was “inactive”.
For `C1CCc2nnnn2CC1`, the outcome [6] was “inactive” and the Potency [5] was “inactive”.
For `C[C@@H]1C(=O)NC2=Nc3cccc(Cl)c3CN21`, the outcome [6] was “inactive”.
With `CCn1cc(C(=O)O)c(=O)c2cnc(N3CCCC3)nc21` the Potency [5] was “inactive”.
For `CCCn1c(=O)[nH]c(=O)c2[nH]cnc21`, the outcome [6] was “inactive”, the Potency [7] was “inactive” and the Potency [5] was “inactive”. The Potency [9] was “inactive”.
With `COc1ccc(CCN2CCC(Nc3nc4ccccc4n3Cc3ccc(F)cc3)CC2)cc1` the Potency [7] was “inactive”, the Potency [8] was “inactive” and the Potency [9] was 7.94 µM (active).
With `COc1cc(-c2ccc(=O)[nH]n2)ccc1OC(F)F` the outcome [6] was “inactive”, the Potency [5] was “inactive” and the Potency [9] was “inactive”.
In the case of `CCN(CCCc1ccccc1)CCCc1ccccc1`, the Potency [5] is reported as “inactive”.
In the case of `CCN(CC)C(=O)N1CCN(C)CC1`, the Potency [5] is reported as “inactive”.
In the case of `Cc1ccc(C(=O)C(C)CN2CCCCC2)cc1` (configuration not stated), the Potency [5] is reported as “inactive”.
In the case of `O=C(O)c1cc2cc(Cc3cccnc3)ccc2o1`, the outcome [6] is reported as “inactive”, the Potency [5] is reported as “inactive” and the Potency [8] is reported as “inactive”.
With `CCCC1O[C@@H]2C[C@H]3[C@@H]4CCC5=CC(=O)C=C[C@]5(C)[C@H]4[C@@H](O)C[C@]3(C)[C@]2(C(=O)CO)O1` (some centres not stated) the outcome [6] was “inactive” and the Potency [8] was “inactive”.
With `N[C@@H](Cc1cnc[nH]1)C(=O)O` the outcome [6] was “inactive”, the Potency [8] was “inactive” and the Potency [10] was “inactive”.
In the case of `Oc1c(I)cc(I)c2cccnc12`, the Potency [5] is reported as “inactive”.
In the case of `CC(C)NC[C@@H](O)COc1cccc2ccccc12`, the outcome [6] is reported as “inactive” and the Potency [5] is reported as “inactive”.
For `CO/N=C1\CN(c2nc3c(cc2F)c(=O)c(C(=O)O)cn3C2CC2)CC1CN` (configuration not stated), the Potency [5] was “inactive”.
In the case of `CCOC(=O)n1ccn(C)c1=S`, the Potency [5] is reported as “inactive”.
In the case of `CCCCOc1ccc(C(=O)CCN2CCCCC2)cc1`, the Potency [7] is reported as 2.51 µM (active), the Potency [8] is reported as “inactive” and the Potency [9] is reported as 5.01 µM (active).
With `CCCCOc1cc(C(=O)NCCN(CC)CC)c2ccccc2n1` the Potency [5] was “inactive”.
